Here are results for 87 compounds from PubChem BioAssay AID743287 (Broad Institute, 2014).

Hit rate of the full screen: of about 370,000 compounds, about 2,300 (0.62%) were called active.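 How the source made its calls: active means lowest replicate activation of at least 40%, so every replicate reaches that level; inactive means the rest.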 The entries come from a sample that favours actives as a whole.

This assay in a line: GLuc luminescence reporter in INS-1E cells, primary screen for activators of glucose-dependent secretion of insulin (AID 743287).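 Further: 0% = median of neutral control wells and 100% = median of IBMX positive control wells.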 The conditions noted are these: INS-1E GLuc reporter insulin secretion, 2-3 h, at 16.6 µM, stronger effect = higher value.
As for `Cc1onc(-c2c(F)cccc2Cl)c1C(=O)Nc1cccc(S(=O)(=O)N2CCCCC2)c1`, the activation was -9.79% (inactive).

For `CN(C)CC(=O)N[C@@H]1CC[C@H](CCn2cc(C3CCCC3)nn2)O[C@H]1CO`, the activation is -11.3% (inactive).

As to `CN1CCCc2nc(-c3ccccc3)ccc21`, the activation was 15.2% (inactive).

With `COc1ccc(/C=C/C(=O)Nc2ccc(C34CC5CC(CC(O)(C5)C3)C4)cc2)cc1OC`, the activation is 11.4% (inactive).

Take `C[C@@H]1CCCCO[C@@H](CN(C)C(=O)CCCN(C)C)[C@@H](C)CN([C@H](C)CO)C(=O)c2cc(NC(=O)CCCN(C)C)ccc2O1`: the activation is 12.7% (inactive).

Consider `COc1ccc(CCNC(=O)CS(=O)(=O)Cc2nc(-c3ccc(C)cc3)oc2C)cc1OC`, for which the activation was -11.8% (inactive).

In the case of `CCOc1ccc(C(C)NC(=O)CN2C(=O)NC3(CCCCC3)C2=O)cc1OCC` (configuration not stated), the activation was 5.62% (inactive).

As for `Cc1ccc(S(=O)(=O)N(C)C[C@@H]2Oc3c(NC(=O)C4CCCCC4)cccc3C(=O)N([C@H](C)CO)C[C@H]2C)cc1`, the activation was -9.86% (inactive).

Take `COC(=O)C1=C(C)N(Cc2cccc(C(F)(F)F)c2)C(=NCc2ccccc2)NC1c1ccccc1C(F)(F)F` (configuration not stated): the activation is 198% (active).

For the compound `CCOC(=O)c1sc2nc(C)nc(Nc3ccc(OC)c(OC)c3)c2c1C`, the activation was 15.4% (inactive).

With `CC(C)(C)c1ccc(S(=O)(=O)NC(=O)C2(C)CCN2C(=O)CC2CC2)cc1` (configuration not stated), the activation was 7.26% (inactive).

Regarding `COc1ccccc1CNC(=O)CCCn1c(=O)c2ccccc2n(CC(=O)NC2CCCC2)c1=O`, the activation was -9.86% (inactive).

As for `COc1ccc2c3c([nH]c2c1)[C@H](CO)N(S(=O)(=O)c1cn(C)cn1)CC31CCN(CC2CC2)CC1`, the activation was 15.9% (inactive).

For the compound `COc1ccc(CN2[C@@H](CO)[C@@H]3c4ccccc4N(C(=O)Nc4ccccc4)C[C@@H]32)cc1`, the activation is -18.4% (inactive).

Take `Cc1cccc(CS(=O)(=O)c2ncc(Cl)c(C(=O)Nc3ccc(F)cc3)n2)c1`: the activation is 44.8% (active).

As to `C[C@H]1CN([C@@H](C)CO)C(=O)c2cccc(NC(=O)Nc3ccc(C(F)(F)F)cc3)c2O[C@H]1CN(C)CC1CCCCC1`, the activation is -0.988% (inactive).

Turning to `COc1ccc(CCNC(=O)CCn2c(=O)oc3ccccc32)cc1OC`, the activation is 49.9% (inactive).

Turning to `CN(C)C(=O)[C@@H]1[C@@H](CO)[C@@H]2Cn3c(ccc(-c4ccccc4)c3=O)[C@@H]2N1CCC(F)(F)F`, the activation was 21.1% (inactive).

Regarding `COc1cccc(NC(=O)N[C@H]2C=C[C@@H](CC(=O)Nc3ccc(-c4ccccc4)cc3)O[C@@H]2CO)c1`, the activation is 58.9% (inactive).

In the case of `O=C(C[C@@H]1CC[C@@H](NC(=O)c2ccc3c(c2)OCO3)[C@H](CO)O1)NCc1ccc(Cl)cc1`, the activation is -2.44% (inactive).

With `C/C(=N/NC(=O)CSc1ccccn1)c1ccc([N+](=O)[O-])cc1`, the activation is 3.45% (inactive).

With `CC(=O)N(C)C[C@@H]1Oc2ccc(N)cc2CC(=O)N(C)C[C@H]1C`, the activation is -4.42% (inactive).

`O=C1NCCOCc2cn(nn2)CC[C@@H]1Cc1ccccc1`: the activation is 9.64% (inactive).

Regarding `CCCCc1c(-c2ccc(Cl)cc2)ncn1CCc1ccccc1OC`, the activation is -9.43% (inactive).

As for `CC(=O)Nc1cc(-c2ccc(N3CCN(C)CC3)cc2)cn2c(-c3cccc(C(=O)N(C)C)c3)cnc12`, the activation is 40.3% (active).

As for `Cc1ccc(-c2cc(C(=O)Nc3nn[nH]n3)c3ccccc3n2)c(C)c1`, the activation was 63.4% (active).

Take `COCc1cc(=O)n2[nH]c(C)c(-c3ccccc3)c2n1`: the activation was -1.45% (inactive).

Consider `CCOC(=O)Cn1c(=O)n(Cc2ccc(OC)cc2)c(=O)c2cccnc21`, for which the activation is 46.4% (active).

As for `CC=Cc1ccc2n(c1=O)C[C@H]1[C@H](CO)[C@@H](C(=O)NC3CCCC3)[C@@H]2N1C(=O)c1cnccn1` (mixture of isomers), the activation was 3.54% (inactive).

With `CN1C(=O)c2cc(NC(=O)Cc3ccccc3)ccc2OC[C@H]2O[C@H](CC(=O)NCc3ccc(Cl)cc3)CC[C@H]21`, the activation was -7.02% (inactive).

Turning to `C=CCSc1nc(N)cc(=O)[nH]1`, the activation was 18% (inactive).

Consider `COc1ccccc1-c1noc(CSc2nc(C)cc(=O)[nH]2)n1`, for which the activation was 5.85% (inactive).

Take `Cc1ccnc(NS(=O)(=O)c2ccc(NC(=O)c3ccc(S(=O)(=O)N(C)C)cc3)cc2)n1`: the activation is 7.95% (inactive).

Consider `COc1ccccc1CNC(=O)C[C@H]1C[C@@H]2c3cc(NC(=O)Nc4ccccc4F)ccc3O[C@@H]2[C@H](CO)O1`, for which the activation was 13.4% (inactive).

On to `COc1ccc(CCNC(=O)c2nnc(CS(=O)(=O)c3ccccc3)o2)cc1OC`, for which the activation was 6.41% (inactive).

`COc1ccc(C(=O)OCC(=O)Nc2cccc(C(C)=O)c2)cc1OC`: the activation is 67.3% (active).

With `COc1ccc(CN(C)C[C@H]2Oc3ccc(NS(=O)(=O)c4c(C)noc4C)cc3CC(=O)N([C@H](C)CO)C[C@H]2C)cc1`, the activation is 6.22% (inactive).

As to `Cc1ccc(-c2cc(=O)[nH]c(NCc3ccccc3)n2)cc1`, the activation is 0.61% (inactive).

With `CNC[C@H]1Oc2cc(C#CCOC)ccc2S(=O)(=O)N([C@@H](C)CO)C[C@H]1C`, the activation was 4.43% (inactive).

As to `COc1ccc(S(=O)(=O)Nc2cccc3c2O[C@@H](CN(C)C(=O)Nc2cccc4ccccc24)[C@H](C)CN([C@@H](C)CO)C3=O)cc1`, the activation is -8.86% (inactive).

In the case of `CN1c2ccc(-c3ccc(F)cc3)cc2[C@@H]2[C@@H](CCN2C(=O)c2cccnc2)[C@H]1CO`, the activation was 18.2% (inactive).

Turning to `CCCCCN1CC(O)=C(c2nc(-c3ccc(Cl)cc3)cs2)C1=N`, the activation was 35.7% (inactive).

With `Cc1ccccc1S(=O)(=O)N1CC(=O)N2[C@H](CO)[C@@H](c3ccc(C#Cc4ccccc4)cc3)[C@H]2C1`, the activation is -6.46% (inactive).

Regarding `COC(=O)C1=C(C)N(Cc2ccc(F)cc2)C(=S)NC1c1cccc(Cl)c1` (configuration not stated), the activation was -20.6% (inactive).

For `C/C=C/c1ccc(C2[C@H]3CNC[C@@H]2N3CC2CCOCC2)cc1` (some centres not stated), the activation was 8.12% (inactive).

As for `O=C(CSc1nc(C2CC2)nc2ccccc12)Nc1ccc2c(c1)OCCO2`, the activation was 43.1% (active).

Turning to `C[C@H]1CN([C@@H](C)CO)C(=O)Cc2cc(NC(=O)NC3CCCCC3)ccc2O[C@H]1CN(C)S(=O)(=O)c1ccccc1`, the activation was -7.37% (inactive).

For `CC(C)(C)Oc1ccccc1Nc1nc(NCCO)nc(N2CCCC2)n1`, the activation was -9.68% (inactive).

For the compound `CCOc1ncccc1C(=O)NCCc1ccc(OC)cc1`, the activation is 35.2% (inactive).

Turning to `O=c1[nH]c2ccccc2n1C1CCN(CCOc2ccccc2)CC1`, the activation is -4.23% (inactive).

Consider `CCC(=O)N(C)C[C@@H]1Oc2cc(C#CCOC)ccc2S(=O)(=O)N([C@H](C)CO)C[C@H]1C`, for which the activation was 8.1% (inactive).

With `N#Cc1ccc(-c2ccc([C@@H]3[C@H]4CNC[C@@H]3N4Cc3cc(F)ccc3F)cc2)cc1`, the activation is 137% (active).

On to `O=C(C[C@@H]1CC[C@@H]2[C@H](COC[C@H](O)CN2S(=O)(=O)c2ccccc2)O1)N[C@H]1CCN(Cc2ccccc2)C1`, for which the activation is 4.06% (inactive).

As for `O=C(Cc1ccncc1)N1CC[C@@H]2[C@@H](CO)Nc3ccc(C4=CCCCC4)cc3[C@@H]21`, the activation is 8.52% (inactive).

Consider `COc1ccc2c3c([nH]c2c1)[C@@H](CO)N(Cc1ccc2c(c1)OCO2)CC31CN(C(=O)Nc2c(C)noc2C)C1`, for which the activation is 8.95% (inactive).

For `O=C(Nc1ccccc1F)N[C@H]1C=C[C@H](CC(=O)N2CCCCC2)O[C@H]1CO`, the activation was -5.96% (inactive).

On to `O=C(COC(=O)Cn1cnc2ccccc21)Nc1cccc2c1C(=O)c1ccccc1C2=O`, for which the activation is 4.13% (inactive).

For the compound `CN(C)C(=O)C[C@H]1CC[C@@H](NC(=O)Nc2cccc(F)c2)[C@H](CO)O1`, the activation is 3.3% (inactive).

On to `CCCSc1nc2[nH]ncc2c(=O)[nH]1`, for which the activation is 53.9% (active).

As for `O=C(CN1CCSCC1)N/N=C/c1ccc(F)cc1`, the activation was -0.738% (inactive).

As to `COc1cc(/C=N/NC(=O)Nc2ccccc2)ccc1OCCOc1ccccc1C`, the activation is 169% (active).

For the compound `OC(c1ccc(Cl)cc1)C(CN1CCOCC1)c1ccccc1` (configuration not stated), the activation was 225% (active).

As for `COc1ccc(Cc2nnc(SCC(=O)Nc3ccc(C)c(C)c3)o2)cc1OC`, the activation is 71.9% (active).

As for `CCOC(=O)C1(Cc2cccc(OC)c2)CCCN(S(=O)(=O)c2cccnc2)C1` (configuration not stated), the activation is -3.61% (inactive).

For the compound `CCOC(=O)c1sc2nc(C)[nH]c(=O)c2c1C`, the activation was 49.9% (active).

In the case of `C/C=C/c1ccc([C@@H]2[C@@H](CN(C)C(C)=O)N(C(=O)C3CC3)[C@H]2CO)cc1`, the activation was -3.3% (inactive).

For `O=S(=O)(NCC[C@H]1CC[C@@H](NS(=O)(=O)c2cccc(Cl)c2)[C@@H](CO)O1)c1cccc(F)c1`, the activation was -5.04% (inactive).

As for `Cc1ccc(C(C)C)cc1OCCN1CCCC1`, the activation was 12.9% (inactive).

Regarding `COc1ccc(CCNC(=O)CCn2c(=O)c3ccccc3n(CC(=O)NCC3CCCO3)c2=O)cc1OC` (configuration not stated), the activation was 55.9% (active).

In the case of `C[C@@H]1CN([C@H](C)CO)C(=O)c2cc(NC(=O)NC3CCCCC3)ccc2O[C@@H]1CN(C)S(C)(=O)=O`, the activation was -8.57% (inactive).

In the case of `CNC[C@@H]1Oc2ccc(NC(C)=O)cc2CC(=O)N(C)C[C@@H]1C`, the activation is 3.12% (inactive).

As for `C=CS(=O)c1sc(Cl)c(N2CCOCC2)c1[N+](=O)[O-]` (configuration not stated), the activation is 99.9% (active).

With `O=C1CNC[C@H]2[C@@H](c3ccc(C4=CCCC4)cc3)[C@@H](CO)N12`, the activation is 2.03% (inactive).

Consider `Cc1ccccc1C(=O)NC(=S)NC1CC1`, for which the activation was -11.6% (inactive).

Turning to `O=C(CC(c1ccccc1)c1cc(Cl)ccc1O)NCCN1CCOCC1` (configuration not stated), the activation is -15% (inactive).

Turning to `Cc1noc(C)c1NC(=O)Nc1ccc2c(c1)C(=O)N([C@@H](C)CO)C[C@H](C)[C@@H](CN(C)C)O2`, the activation was 11.6% (inactive).

Take `COc1ccc(S(=O)(=O)N(C)C)cc1NC(=O)COC(=O)c1n[nH]c2ccccc12`: the activation was -5.72% (inactive).

In the case of `CCCCCc1c(-c2ccc(OC)c(OC)c2)ncn1CCc1ccccc1OC`, the activation is -29.6% (inactive).

For `CC(=O)N1CCc2c(sc(NC(=O)CCS(=O)(=O)c3ccc(C)cc3)c2C(N)=O)C1`, the activation was 4.75% (inactive).

`COc1ccc(-c2nn3c(-c4ccccc4)nnc3s2)cc1OC`: the activation is 140% (active).

Consider `COC(=O)C[C@H]1C=C[C@H](NC(=O)Nc2ccc(C(F)(F)F)cc2)[C@@H](CO)O1`, for which the activation was 15.4% (inactive).

Turning to `O=C(CN1CCC(NC(=O)C2CC2)CC1)Nc1ccccc1[N+](=O)[O-]`, the activation is 96.7% (active).

Take `CN(CCc1cnn(C)c1)Cc1cn(C)nc1-c1ccccc1F`: the activation is -1.92% (inactive).

Take `COC(=O)c1ccc(C(=O)Nc2cc(Cl)ccc2Cl)cc1NC(=O)c1ccccc1C`: the activation is 82.6% (active).

In the case of `C[C@H](CO)N1C[C@H](C)[C@@H](CN(C)CC2CC2)OCCCC[C@H](C)Oc2ccc(NC(=O)Cc3ccccc3)cc2C1=O`, the activation is 7.71% (inactive).

In the case of `C[C@@H]1CN([C@H](C)CO)C(=O)c2cc(NS(=O)(=O)c3ccc(F)cc3)ccc2O[C@@H]1CN(C)S(C)(=O)=O`, the activation was 12.8% (inactive).

Consider `CC=CCn1c(SCCCc2ccccc2)nc2c1c(=O)[nH]c(=O)n2C`, for which the activation was 3.95% (inactive).
